{
  "source": "the supplement of paper PMC8728848",
  "assay_in_all_cases": "glycan array binding signal (z-score within array); higher = stronger binding",
  "settings_in_all_cases": "glycan notation: IUPAC condensed, linker removed",
  "key": {"[1]": {"target": "Fuc(a1-2)Gal(b1-3)[Fuc(a1-4)]GlcNAc(b1-3)[Fuc(a1-3)[Gal(b1-4)]GlcNAc(b1-6)]Gal(b1-4)Glc", "method_in_brief": "(§1)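 Negative Z-scores can be read as non-binding. The Z-score is calculated within each array and then averaged across arrays of one protein sequence at different concentrations or buffers and across linkers. Arrays, 3228 in all, were curated from the Consortium for Functional Glycomics database and kept only where the protein sequence was available.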"}, "Fuc(a1-2)Gal(b1-4)Glc6S": {"target": "Fuc(a1-2)Gal(b1-4)Glc6S", "method_in_brief": "as §1"}, "[2]": {"target": "Fuc(a1-2)Gal(b1-4)GlcNAc(b1-3)[Fuc(a1-3)[Gal(b1-4)]GlcNAc(b1-6)]Gal(b1-4)Glc", "method_in_brief": "as §1"}, "[3]": {"target": "Fuc(a1-2)Gal6S(b1-3)GlcNAc6S", "method_in_brief": "as §1"}, "Fuc(a1-2)Gal6S(b1-4)Glc": {"target": "Fuc(a1-2)Gal6S(b1-4)Glc", "method_in_brief": "as §1"}, "[4]": {"target": "Fuc(a1-2)[Gal(a1-3)]Gal(b1-3)GlcNAc(b1-3)GalNAc", "method_in_brief": "as §1"}, "[5]": {"target": "Fuc(a1-2)[Gal(a1-3)]Gal(b1-4)GlcNAc(b1-3)GalNAc", "method_in_brief": "as §1"}, "[6]": {"target": "Fuc(a1-2)[Gal(a1-3)]Gal(b1-4)GlcNAc(b1-3)[Fuc(a1-2)[Gal(a1-3)]Gal(b1-4)GlcNAc(b1-6)]GalNAc", "method_in_brief": "as §1"}, "[7]": {"target": "Fuc(a1-2)[GalNAc(a1-3)]Gal(b1-4)Glc", "method_in_brief": "as §1"}, "[8]": {"target": "Fuc(a1-3)[Gal(b1-4)]Glc6S", "method_in_brief": "as §1"}, "[9]": {"target": "Fuc(a1-3)[Gal(b1-4)]GlcNAc(b1-3)GalNAc", "method_in_brief": "as §1"}, "[10]": {"target": "Fuc(a1-3)[Gal3S(b1-4)]Glc", "method_in_brief": "as §1"}, "Fuc(a1-4)GlcNAc": {"target": "Fuc(a1-4)GlcNAc", "method_in_brief": "as §1"}, "[11]": {"target": "Gal(a1-3)Gal(b1-4)GlcNAc(b1-6)GalNAc", "method_in_brief": "as §1"}, "[12]": {"target": "Gal(b1-3)GlcNAc(b1-2)Man(a1-3)[GlcNAc(b1-4)][Gal(b1-3)GlcNAc(b1-2)Man(a1-6)]Man(b1-4)GlcNAc(b1-4)GlcNAc", "method_in_brief": "as §1"}, "[13]": {"target": "Gal(b1-3)GlcNAc(b1-3)Gal(b1-4)[Fuc(a1-3)]GlcNAc(b1-6)[Gal(b1-3)GlcNAc(b1-3)]Gal(b1-4)Glc", "method_in_brief": "as §1"}, "[14]": {"target": "Gal(b1-3)GlcNAc(b1-6)GalNAc", "method_in_brief": "as §1"}, "[15]": {"target": "Gal(b1-3)[Fuc(a1-4)]GlcNAc(b1-2)Man", "method_in_brief": "as §1"}, "Gal(b1-4)GlcNAc(b1-2)Man": {"target": "Gal(b1-4)GlcNAc(b1-2)Man", "method_in_brief": "as §1"}, "[16]": {"target": "Gal(b1-4)GlcNAc(b1-2)Man(a1-3)[Gal(b1-4)GlcNAc(b1-2)Man(a1-6)]Man(b1-4)GlcNAc(b1-4)GlcNAc", "method_in_brief": "as §1"}, "[17]": {"target": "Gal(b1-4)GlcNAc(b1-2)Man(a1-3)[Gal(b1-4)GlcNAc(b1-2)Man(a1-6)][GlcNAc(b1-4)]Man(b1-4)GlcNAc(b1-4)[Fuc(a1-6)]GlcNAc", "method_in_brief": "as §1"}, "[18]": {"target": "Gal(b1-4)GlcNAc(b1-2)Man(a1-3)[GlcNAc(b1-4)][Gal(b1-4)GlcNAc(b1-2)Man(a1-6)]Man(b1-4)GlcNAc(b1-4)GlcNAc", "method_in_brief": "as §1"}, "[19]": {"target": "Gal(b1-4)GlcNAc(b1-2)[Gal(b1-4)GlcNAc(b1-4)]Man(a1-3)[GlcNAc(b1-4)][Gal(b1-4)GlcNAc(b1-2)[Gal(b1-4)GlcNAc(b1-6)]Man(a1-6)]Man(b1-4)GlcNAc(b1-4)GlcNAc", "method_in_brief": "as §1"}, "[20]": {"target": "Gal(b1-4)GlcNAc(b1-2)[Gal(b1-4)GlcNAc(b1-6)]Man(a1-6)[GlcNAc(b1-4)][Gal(b1-4)GlcNAc(b1-2)[Gal(b1-4)GlcNAc(b1-4)]Man(a1-3)]Man(b1-4)GlcNAc(b1-4)[Fuc(a1-6)]GlcNAc", "method_in_brief": "as §1"}, "[21]": {"target": "Gal(b1-4)GlcNAc(b1-3)Gal(b1-4)GlcNAc(b1-3)Gal(b1-4)GlcNAc(b1-2)[Gal(b1-4)GlcNAc(b1-3)Gal(b1-4)GlcNAc(b1-3)Gal(b1-4)GlcNAc(b1-6)]Man(a1-6)[Gal(b1-4)GlcNAc(b1-3)Gal(b1-4)GlcNAc(b1-3)Gal(b1-4)GlcNAc(b1-2)Man(a1-3)]Man(b1-4)GlcNAc(b1-4)[Fuc(a1-6)]GlcNAc", "method_in_brief": "as §1"}, "[22]": {"target": "Gal(b1-4)GlcNAc(b1-3)Gal(b1-4)GlcNAc(b1-6)[Gal(b1-3)]GalNAc", "method_in_brief": "as §1"}, "[23]": {"target": "Gal(b1-4)GlcNAc(b1-3)[Fuc(a1-3)GlcNAc(b1-6)]Gal(b1-4)Glc", "method_in_brief": "as §1"}},
  "note": "This excerpt belongs to a sample that is enriched for the strongest signals.",
  "data": [
    {"binder": "HBHA-Rv (Mycobacterium tuberculosum), P0A5P6 (protein) MAENSNIDDIKAPLLAALGAADLALATVNELITNLRERAEETRTDTRSRVEESRARLTKLQEDLPEQLTELREKFTAEELRKAAEGYLEAATSRYNELVERGEAALERLRSQQSFEEVSARAEGYVDQAVELTQEALGTVASQTRAVGERAAKLVGIELPKKAAPAKKAAPAKKAAPAKKAAAKKAPAKKAAAKKVTQK", "values": [
      {"measurement": "glycan array binding signal (z-score)", "setting": "[1]", "value": -0.277},
      {"measurement": "glycan array binding signal (z-score)", "setting": "Fuc(a1-2)Gal(b1-4)Glc6S", "value": -0.121},
      {"measurement": "glycan array binding signal (z-score)", "setting": "[2]", "value": -0.392},
      {"measurement": "glycan array binding signal (z-score)", "setting": "[3]", "value": 4.34},
      {"measurement": "glycan array binding signal (z-score)", "setting": "Fuc(a1-2)Gal6S(b1-4)Glc", "value": 0.069},
      {"measurement": "glycan array binding signal (z-score)", "setting": "[4]", "value": -0.259},
      {"measurement": "glycan array binding signal (z-score)", "setting": "[5]", "value": -0.204},
      {"measurement": "glycan array binding signal (z-score)", "setting": "[6]", "value": 2.82},
      {"measurement": "glycan array binding signal (z-score)", "setting": "[7]", "value": 0.064},
      {"measurement": "glycan array binding signal (z-score)", "setting": "[8]", "value": -0.398},
      {"measurement": "glycan array binding signal (z-score)", "setting": "[9]", "value": -0.275},
      {"measurement": "glycan array binding signal (z-score)", "setting": "[10]", "value": -0.017},
      {"measurement": "glycan array binding signal (z-score)", "setting": "Fuc(a1-4)GlcNAc", "value": 20},
      {"measurement": "glycan array binding signal (z-score)", "setting": "[11]", "value": 0.154},
      {"measurement": "glycan array binding signal (z-score)", "setting": "[12]", "value": 0.595},
      {"measurement": "glycan array binding signal (z-score)", "setting": "[13]", "value": -0.453},
      {"measurement": "glycan array binding signal (z-score)", "setting": "[14]", "value": -0.248},
      {"measurement": "glycan array binding signal (z-score)", "setting": "[15]", "value": 1.28},
      {"measurement": "glycan array binding signal (z-score)", "setting": "Gal(b1-4)GlcNAc(b1-2)Man", "value": 1.37},
      {"measurement": "glycan array binding signal (z-score)", "setting": "[16]", "value": 0.061},
      {"measurement": "glycan array binding signal (z-score)", "setting": "[17]", "value": -0.352},
      {"measurement": "glycan array binding signal (z-score)", "setting": "[18]", "value": -0.309},
      {"measurement": "glycan array binding signal (z-score)", "setting": "[19]", "value": -0.455},
      {"measurement": "glycan array binding signal (z-score)", "setting": "[20]", "value": -0.428},
      {"measurement": "glycan array binding signal (z-score)", "setting": "[21]", "value": -0.41},
      {"measurement": "glycan array binding signal (z-score)", "setting": "[22]", "value": -0.399},
      {"measurement": "glycan array binding signal (z-score)", "setting": "[23]", "value": -0.398}
    ]}
  ]
}
